Screens from PubChem BioAssay.
HEK cytotox: kills HEK 293 cells | HEK 293 viability, ATP luminescence (CellTiter-Glo), 48-72 h | Potency, µM (doses to about 115 µM), for the others: at the top dose activity change, negative = cytotoxicity, usual class: inhibitors | actives 6.6% (n = 94,000) | AID 1345083; further: on the % scale 0 is the no-effect control and ±100 the full control effect; nearly all actives have a fitted effect of over 60% in size
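Read-out: CellTiter-Glo ATP luminescence. Cells: HEK 293, 250 cells/well. Exposure: 48 or 72 hr, 37 degree Celsius.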
GPT2 inhibitor: blocks human glutamate pyruvate transaminase 2. Q8TD30. Recombinant GPT2, coupled pyruvate oxidase/HRP Amplex Red fluorescence. Potency, µM (top dose mostly 57.7 µM), without a hit: top-dose activity change, negative = inhibition, hits mostly inhibitors. actives 0.25% (n = 100,000). AID 1671188; further: on the % scale 0 is the no-effect control and ±100 the full control effect; nearly all actives have a fitted effect of over 60% in size
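Inhibition is scored from Amplex Red fluorescence generated when pyruvate oxidase and HRP act on pyruvate released by GPT2. Reactions contain 10ng/uL enzyme, 250uM a-KG and 2mM L-alanine and run 30 min at room temperature.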
FLuc inh-1: inhibitors of firefly (Photinus pyralis) luciferase. AID 1347043. purified P. pyralis luciferase, luminescence, biochemical. Potency, µM (top dose mostly 115 µM), hits mostly inhibitors. actives 2.5% (n = 76,000). P08659; further: on the % scale 0 is the no-effect control and ±100 the full control effect; nearly all actives have a fitted effect of over 65% in size
Target sequence (P08659 whole entry, looked up): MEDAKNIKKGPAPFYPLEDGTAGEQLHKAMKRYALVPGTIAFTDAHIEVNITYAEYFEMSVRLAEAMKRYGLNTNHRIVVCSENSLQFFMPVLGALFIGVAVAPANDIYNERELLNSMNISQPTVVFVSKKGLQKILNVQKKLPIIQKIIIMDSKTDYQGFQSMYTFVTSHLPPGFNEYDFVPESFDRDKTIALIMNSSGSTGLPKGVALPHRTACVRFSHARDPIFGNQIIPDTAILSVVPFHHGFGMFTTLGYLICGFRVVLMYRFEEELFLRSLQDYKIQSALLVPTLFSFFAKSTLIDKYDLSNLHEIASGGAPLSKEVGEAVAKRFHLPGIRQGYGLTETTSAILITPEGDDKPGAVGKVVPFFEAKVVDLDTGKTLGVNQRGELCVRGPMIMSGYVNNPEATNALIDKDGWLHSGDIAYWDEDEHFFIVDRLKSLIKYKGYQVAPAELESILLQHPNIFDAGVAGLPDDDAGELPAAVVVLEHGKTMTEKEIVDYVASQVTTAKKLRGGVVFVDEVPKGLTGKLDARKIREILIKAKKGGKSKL
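Biochemical qHTS: compound (6-point titration) added to 10uM D-luciferin plus 10uM ATP in Tris acetate pH 7.5 buffer with Mg, Tween-20 and BSA, then purified enzyme at 10nM; light output imaged.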
NPR1 antag: human Npr1 receptor antagonism | P16066 | Potency, µM (series often up to 46.3 µM), for inactives: at the highest dose activity change, negative = inhibition, actives largely listed as inhibitors | AID 1347048 | actives 1.6% (n = 76,000) | HEK293 hNpr1 GloSensor cGMP, ANP-stimulated luminescence; calls by dose curve; further: on the % scale 0 is the no-effect control and ±100 the full control effect; nearly all actives have a fitted effect of over 60% in size
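Compound pre-incubated 30 min at room temperature on GloSensor-loaded HEK293 cells stably carrying hNpr1 and the pGS-40F cGMP biosensor. Stimulation uses hNppA at 0.1 nM final; luminescence is taken at baseline and 20 min post-agonist.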
NIH3T3 tox: cytotoxic compounds in NIH 3T3 cells. Potency, µM (series often up to 96.7 µM), without a hit: at the top dose activity change, negative = cytotoxicity, hits mostly inhibitors. actives 4.3% (n = 94,000). NIH 3T3 viability, CellTiter-Glo ATP luminescence, 48-72 h; further: on the % scale 0 is the no-effect control and ±100 the full control effect; nearly all actives have a fitted effect of over 55% in size
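NIH 3T3 cells at 400 cells/well received 23 nL of compound by pintool and were incubated 48 or 72 h at 37 °C. Viability was read as ATP-coupled CellTiter-Glo luminescence.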
FLuc SDR no ATP: binders stabilizing firefly luciferase, without ATP; AID 1963318; Potency, µM (doses to about 32.7 µM), for the others: at the highest dose activation (signal gain), hits mostly activators; actives 7.8% (n = 1,300); shares compounds with FLuc inh-1; Purified FLuc-C-HiBiT, Nano-Glo HiBiT luminescence, no ATP; further: nearly all actives have a fitted effect of over 55% in size
FLuc SDR ATP: binders stabilizing firefly luciferase, plus ATP; purified FLuc-C-HiBiT + ATP, HiBiT complementation luminescence; actives 8.7% (n = 1,300); shares compounds with FLuc inh-1; Potency, µM (doses to about 32.7 µM), without a hit: top-dose activation (gain of signal), usual class: activators;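 further: signal reports ligand binding via conformational change of the enzyme rather than luciferase catalysis; % of control where 0% means no effect; nearly all actives have a fitted effect of over 55% in size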
FLuc inh-2: blocks firefly luciferase enzymatic activity | shares compounds with FLuc inh-1 | purified FLuc-C-HiBiT enzyme, luciferin luminescence | Potency, µM (top dose mostly 32.7 µM), without a hit: at the top dose activity change, negative = inhibition, most hits filed as inhibitors | actives 42% (n = 1,300); further: on the % scale 0 is the no-effect control and ±100 the full control effect; nearly all actives have a fitted effect of over 70% in size
The depositor's hits bear a star; i = inactive; u = inconclusive; x = not tested or not shown; [ ] = remark or other dose. A selection: hits, their analogues and other compounds. The true share with any hit is near 10%. Unless noted, the call rests on the fitted dose curve; in most records, active means well fitted curve in the direction sought with a large enough effect; inconclusive means small, poorly fitted or top-dose-only effect, or another doubt; inactive means no such curve, though single readings can be large; an effect the other way counts as inactive or inconclusive. Potency means the concentration at half of the fitted maximal effect.

SMILES	HEK cytotox	GPT2 inhibitor	FLuc inh-1	NPR1 antag	NIH3T3 tox	FLuc SDR no ATP	FLuc SDR ATP	FLuc inh-2
Cc1ccc(NC(=O)C2CCN(C(=O)c3ncn4c3COC(c3ccccc3)C4)CC2)cc1C (centres undefined)	5%	-2%	4µM*	6%	i	14%	u	u
Cc1nn2c(c1-c1ccccc1-c1ccccc1)N(C(=O)c1ccnn1C)CCC2	-21%[172 µM]	1%[88.5 µM]	i	-1%[70.6 µM]	u	x	x	x
Cn1nccc1C(=O)N1CCC(c2nc(CCOCC3CCCC3)no2)C1 (centres undefined)	u	i	x	x	-8%	x	x	x
COc1ccc(NC(=O)C2CCN(C(=O)c3ncn4c3COC(c3ccccc3)C4)CC2)cc1OC (centres undefined)	12%	i	5.6µM*	-2%	0%	13%	u	3.5µM*
Cn1ncc2c(C(=O)NCC(F)F)cc(-c3ccccc3C(F)(F)F)nc21	-9%	x	x	x	u	x	x	x
COc1cccc(CNC(=O)Nc2cccc(-c3ccc(N4CCOCC4)nn3)c2)c1	u	u	1.1µM*	u	u	u	u	2.8µM*
COc1ccc(-c2nc3ccccc3o2)cc1NC(=O)c1cccnc1	x	x	x	x	x	18%	11%	u
Cn1nc(C2CCCC2)cc1NC(=O)c1cccc(Br)c1	u	i	x	x	u	x	x	x
Fc1cccc(Nc2nc(-c3ccccc3)no2)c1	u	3%	3.2µM*	u	u	22%	19%	7µM*
CC1CCCN(c2ncnc3c2cnn3-c2ccccc2)C1 (centres undefined)	x	x	x	x	x	2.5µM*	u	0.44µM*
COCCNc1ncc(-c2cccc(NC(C)=O)c2)c2c1OCC2	u	3%[88.5 µM]	6.3µM*	u	u	24%[49.3 µM]	u	u
Fc1ccc(-n2ncc3c(N4CCCCC4)nc(NN4CCOCC4)nc32)cc1	x	x	x	x	x	11%	8%	3%
CC(=O)c1ccc(NC(=O)CCc2c(C)nc3cc(-c4ccc(Cl)cc4)nn3c2C)cc1	x	x	x	x	x	19%	u	u
O=C1NCCCCCCN(C(=O)Nc2ccc3c(c2)OCCO3)[C@H]2CCCC[C@@H]12	0%	i	4.5µM*	u	-12%	27%	u	8.8µM*
O=C(NCCCc1ccccc1)c1cn2cc(-c3ccc(C(F)(F)F)cc3)sc2n1	u	-1%	x	x	u	x	x	x
O=C1CCC2(CCN(C/C=C/c3ccccc3)CC2)CN1CCCn1ccnc1	u	-21%	i	-1%	u	x	x	x
CC1(C(=O)NCc2cnccn2)CCc2cnc(Nc3ccccc3)nc21 (centres undefined)	u	-15%[88.5 µM]	i	4%[70.6 µM]	u	x	x	x
COc1ccc(C(=O)Nc2ccc(-c3nc4ccccc4s3)c(Cl)c2)cc1Cl	x	x	x	x	x	14%	11%	-12%
Cc1cccc(-n2ncc3c(N4CCCCCC4)ncnc32)c1	x	x	x	x	x	5µM*	u	0.88µM*
CCOC(=O)N1CCc2c(sc(NCc3ccc(OCC)cc3)c2C(=O)Nc2ccc(OC)cc2OC)C1	x	x	x	x	x	13%	u	3.9µM*
COc1ccc(CN2C(=O)[C@H](OC)[C@@H]2C2=CCN(C(=O)c3ccco3)CC2)cc1	u	u	x	x	-28%	x	x	x
